What all share (test): DAPPL (digital affinity profiling via proximity ligation, sequencing); 10 mM Tris-HCl pH 7.5, 50 mM NaCl, 1 mM DTT, 4% glycerol, room temperature, 30 min; GST-TFs on glutathione beads, 16-mer random dsDNA library, 0.1% formaldehyde crosslink after washing; high values mean tight binding
One assay deals with T1, FEV (Homo sapiens, UniProt Q99581 1-238).
T1 sequence: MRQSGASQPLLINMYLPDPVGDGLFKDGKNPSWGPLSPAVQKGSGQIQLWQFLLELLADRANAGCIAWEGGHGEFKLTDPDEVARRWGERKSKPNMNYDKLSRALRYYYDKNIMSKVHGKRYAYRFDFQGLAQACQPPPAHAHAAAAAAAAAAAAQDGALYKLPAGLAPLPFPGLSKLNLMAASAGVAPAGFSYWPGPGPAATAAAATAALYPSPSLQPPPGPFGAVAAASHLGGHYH
The following applies: protein: recombinant; tags: N-terminal GST; dsDNA, one strand shown. The essentials: (§1)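 Beads coated with glutathione captured GST-fused human transcription factors that had been expressed in yeast, and the factors were then given DNA barcodes and pooled with a tag-only sample. The pools were incubated with 200 nmole of a random double-stranded 16-mer DNA library in Tris/NaCl/DTT/glycerol buffer for 30 min at room temperature, washed, crosslinked with 0.1% formaldehyde and proximity-ligated with BsaI/T4 ligase at 37 °C for 1 h. PCR amplification and Illumina NextSeq500 sequencing came last. Binding signal is each hexamer's read frequency for a factor divided by its frequency for the tag-only sample.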

The target of a further assay is ETV5 (Homo sapiens, UniProt P41161 1-510). The conditions noted are these: protein: recombinant; tags: N-terminal GST; dsDNA, one strand shown. The procedure, abridged:
as §1

The target of a further assay is HSF1 (Homo sapiens, UniProt Q00613 1-529). The conditions noted are these: protein: recombinant; tags: N-terminal GST; chain copies: 3; dsDNA, one strand shown. The procedure, abridged: as §1
For another assay, the target named is T2, SPIC (Homo sapiens, UniProt Q8N5J4 1-248).
T2 sequence: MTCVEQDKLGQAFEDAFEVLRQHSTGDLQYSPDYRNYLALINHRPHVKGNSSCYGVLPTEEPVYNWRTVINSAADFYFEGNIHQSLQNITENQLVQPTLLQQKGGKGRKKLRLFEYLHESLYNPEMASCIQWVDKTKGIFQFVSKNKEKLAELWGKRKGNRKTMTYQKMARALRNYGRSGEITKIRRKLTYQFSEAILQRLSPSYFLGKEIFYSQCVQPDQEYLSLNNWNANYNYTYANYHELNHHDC
The conditions noted are these: protein: recombinant; tags: N-terminal GST; dsDNA, one strand shown. The essentials:
as §1

For a further assay, the target named is ELF4 (Homo sapiens, UniProt Q99607 1-663). The following applies: protein: recombinant; tags: N-terminal GST; dsDNA, one strand shown. The essentials: as §1
Another assay concerns the target T3, ELK4 (Homo sapiens, UniProt P28324-2 1-405).
T3 sequence: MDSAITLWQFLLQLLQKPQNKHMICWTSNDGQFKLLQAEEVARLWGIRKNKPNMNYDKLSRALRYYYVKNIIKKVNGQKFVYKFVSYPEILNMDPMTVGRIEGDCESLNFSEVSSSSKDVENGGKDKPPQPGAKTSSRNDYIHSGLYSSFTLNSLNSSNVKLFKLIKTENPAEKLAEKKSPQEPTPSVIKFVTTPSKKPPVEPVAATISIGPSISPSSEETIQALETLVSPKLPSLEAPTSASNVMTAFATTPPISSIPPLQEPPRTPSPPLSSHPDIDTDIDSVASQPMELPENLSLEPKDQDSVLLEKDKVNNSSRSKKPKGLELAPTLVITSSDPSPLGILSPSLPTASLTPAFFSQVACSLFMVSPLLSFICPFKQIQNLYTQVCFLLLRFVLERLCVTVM
The following applies: protein: recombinant; tags: N-terminal GST; dsDNA, one strand shown. The essentials: as §1

For the next assay, the target named is T4, ETV2 (Homo sapiens, UniProt O00321 1-342).
T4 sequence: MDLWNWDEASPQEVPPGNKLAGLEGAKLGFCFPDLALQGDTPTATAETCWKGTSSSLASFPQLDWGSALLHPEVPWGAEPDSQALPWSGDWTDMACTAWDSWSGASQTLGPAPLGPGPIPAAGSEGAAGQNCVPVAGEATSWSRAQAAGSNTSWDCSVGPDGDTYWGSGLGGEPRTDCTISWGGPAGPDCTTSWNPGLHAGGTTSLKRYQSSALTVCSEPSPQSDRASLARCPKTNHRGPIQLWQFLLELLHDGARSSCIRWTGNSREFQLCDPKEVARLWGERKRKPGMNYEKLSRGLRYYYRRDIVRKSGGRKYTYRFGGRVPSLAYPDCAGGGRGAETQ
The conditions noted are these: protein: recombinant; tags: N-terminal GST; dsDNA, one strand shown. The essentials: as §1

The target of another assay is T5, ELF3 (Homo sapiens, UniProt P78545 1-371).
T5 sequence: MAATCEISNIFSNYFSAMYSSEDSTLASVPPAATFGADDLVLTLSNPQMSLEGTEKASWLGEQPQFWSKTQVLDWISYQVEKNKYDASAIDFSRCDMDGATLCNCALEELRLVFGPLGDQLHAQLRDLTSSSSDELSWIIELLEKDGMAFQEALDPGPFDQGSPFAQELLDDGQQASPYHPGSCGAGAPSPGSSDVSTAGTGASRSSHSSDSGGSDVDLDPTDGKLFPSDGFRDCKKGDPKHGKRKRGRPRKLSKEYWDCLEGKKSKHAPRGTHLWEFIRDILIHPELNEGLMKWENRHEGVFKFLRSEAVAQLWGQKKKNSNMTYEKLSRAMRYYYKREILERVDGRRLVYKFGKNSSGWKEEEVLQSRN
The following applies: protein: recombinant; tags: N-terminal GST; dsDNA, one strand shown. The procedure, abridged:
as §1

A further assay concerns the target CRX (Homo sapiens, UniProt O43186 1-299). The following applies: protein: recombinant; tags: N-terminal GST; dsDNA, one strand shown. The essentials: as §1
The target in the next assay is ETV1 (Homo sapiens, UniProt P50549 1-477). The following applies: protein: recombinant; tags: N-terminal GST; dsDNA, one strand shown. The essentials:
as §1

A further assay deals with T6, ERF (Homo sapiens, UniProt P50548 1-548).
T6 sequence: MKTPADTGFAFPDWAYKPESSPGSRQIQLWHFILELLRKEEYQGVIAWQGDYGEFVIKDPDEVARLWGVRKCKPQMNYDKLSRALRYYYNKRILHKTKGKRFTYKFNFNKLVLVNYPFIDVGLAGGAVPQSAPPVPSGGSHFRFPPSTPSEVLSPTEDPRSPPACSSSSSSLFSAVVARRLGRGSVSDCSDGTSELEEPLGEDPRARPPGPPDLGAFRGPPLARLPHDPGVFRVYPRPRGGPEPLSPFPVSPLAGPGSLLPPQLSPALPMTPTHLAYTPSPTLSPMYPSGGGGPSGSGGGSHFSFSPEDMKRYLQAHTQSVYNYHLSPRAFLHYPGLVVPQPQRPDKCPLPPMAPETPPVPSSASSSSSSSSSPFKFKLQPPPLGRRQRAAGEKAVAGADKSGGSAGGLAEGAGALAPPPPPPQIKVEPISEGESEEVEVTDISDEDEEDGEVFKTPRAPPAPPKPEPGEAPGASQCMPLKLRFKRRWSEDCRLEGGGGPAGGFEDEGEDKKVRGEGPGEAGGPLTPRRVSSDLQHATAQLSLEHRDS
The following applies: protein: recombinant; tags: N-terminal GST; dsDNA, one strand shown. The procedure, abridged:
as §1

Another assay addresses T7, ETV3L (Homo sapiens, UniProt Q6ZN32 1-361).
T7 sequence: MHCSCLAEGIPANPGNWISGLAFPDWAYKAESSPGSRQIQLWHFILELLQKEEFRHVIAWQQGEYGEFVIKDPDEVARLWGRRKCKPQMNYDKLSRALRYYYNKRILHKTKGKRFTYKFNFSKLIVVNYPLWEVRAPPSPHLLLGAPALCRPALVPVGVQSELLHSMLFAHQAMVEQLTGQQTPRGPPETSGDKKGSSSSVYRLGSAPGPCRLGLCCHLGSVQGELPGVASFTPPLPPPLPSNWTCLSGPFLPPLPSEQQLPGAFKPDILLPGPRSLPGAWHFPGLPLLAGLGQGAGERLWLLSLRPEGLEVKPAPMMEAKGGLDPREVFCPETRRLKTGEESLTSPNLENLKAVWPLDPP
The conditions noted are these: protein: recombinant; tags: N-terminal GST; dsDNA, one strand shown. The essentials: as §1

For a further assay, the target named is T8, ETS2 (Homo sapiens, UniProt P15036 1-469).
T8 sequence: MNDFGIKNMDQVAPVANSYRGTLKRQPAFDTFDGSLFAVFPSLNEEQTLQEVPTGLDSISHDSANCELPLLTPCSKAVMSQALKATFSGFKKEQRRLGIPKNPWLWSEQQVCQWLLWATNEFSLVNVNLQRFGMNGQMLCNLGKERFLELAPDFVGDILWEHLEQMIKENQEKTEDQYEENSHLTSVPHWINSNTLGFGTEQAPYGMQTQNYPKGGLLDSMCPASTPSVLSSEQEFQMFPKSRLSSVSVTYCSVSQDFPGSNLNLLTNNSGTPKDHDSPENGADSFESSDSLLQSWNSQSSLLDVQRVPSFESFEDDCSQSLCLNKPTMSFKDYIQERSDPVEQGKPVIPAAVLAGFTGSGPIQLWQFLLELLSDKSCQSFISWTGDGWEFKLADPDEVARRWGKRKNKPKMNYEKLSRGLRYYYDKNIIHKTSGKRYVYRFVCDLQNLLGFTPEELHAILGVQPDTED
The following applies: protein: recombinant; tags: N-terminal GST; dsDNA, one strand shown. The procedure, abridged: as §1

The target of another assay is T9, SPDEF (Homo sapiens, UniProt O95238 1-335).
T9 sequence: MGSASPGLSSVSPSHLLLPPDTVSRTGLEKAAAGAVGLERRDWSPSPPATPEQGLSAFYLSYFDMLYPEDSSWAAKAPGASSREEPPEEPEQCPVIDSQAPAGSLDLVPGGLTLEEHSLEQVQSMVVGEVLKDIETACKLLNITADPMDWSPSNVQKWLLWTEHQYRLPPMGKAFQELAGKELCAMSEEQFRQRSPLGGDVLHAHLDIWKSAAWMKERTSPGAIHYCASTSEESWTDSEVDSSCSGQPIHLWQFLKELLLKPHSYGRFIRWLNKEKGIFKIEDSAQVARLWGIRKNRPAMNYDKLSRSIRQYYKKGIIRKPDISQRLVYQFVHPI
The following applies: protein: recombinant; tags: N-terminal GST; dsDNA, one strand shown. The essentials: as §1

A further assay deals with T10, ETV7 (Homo sapiens, UniProt Q9Y603 1-341).
T10 sequence: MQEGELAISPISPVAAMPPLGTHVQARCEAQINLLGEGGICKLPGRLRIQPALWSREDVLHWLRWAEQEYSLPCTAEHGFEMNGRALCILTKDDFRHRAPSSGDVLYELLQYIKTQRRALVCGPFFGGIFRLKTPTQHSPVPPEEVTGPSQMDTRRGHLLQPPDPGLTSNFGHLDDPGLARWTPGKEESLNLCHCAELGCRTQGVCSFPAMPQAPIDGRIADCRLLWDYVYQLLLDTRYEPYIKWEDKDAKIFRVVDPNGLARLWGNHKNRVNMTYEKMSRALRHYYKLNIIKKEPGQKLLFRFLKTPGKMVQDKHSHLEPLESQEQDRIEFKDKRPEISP
The following applies: protein: recombinant; tags: N-terminal GST; dsDNA, one strand shown. The procedure, abridged: as §1

The next assay has as its target T11, ELF5 (Homo sapiens, UniProt Q9UKW6-2 1-255).
T11 sequence: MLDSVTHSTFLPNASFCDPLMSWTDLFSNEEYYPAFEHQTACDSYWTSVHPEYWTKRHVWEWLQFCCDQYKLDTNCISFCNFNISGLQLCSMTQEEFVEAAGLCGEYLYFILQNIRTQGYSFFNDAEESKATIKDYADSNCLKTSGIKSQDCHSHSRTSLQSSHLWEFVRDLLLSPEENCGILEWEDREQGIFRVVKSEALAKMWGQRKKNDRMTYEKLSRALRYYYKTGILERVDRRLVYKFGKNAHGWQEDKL
The following applies: protein: recombinant; tags: N-terminal GST; dsDNA, one strand shown. The procedure, abridged:
as §1

The target in another assay is T12, ETV3 (Homo sapiens, UniProt P41162-2 1-143).
T12 sequence: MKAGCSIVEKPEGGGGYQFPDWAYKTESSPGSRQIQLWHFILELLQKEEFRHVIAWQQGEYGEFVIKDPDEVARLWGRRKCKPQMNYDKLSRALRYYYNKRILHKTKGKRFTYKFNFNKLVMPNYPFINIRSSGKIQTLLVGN
The conditions noted are these: protein: recombinant; tags: N-terminal GST; dsDNA, one strand shown. The essentials:
as §1

The target of a further assay is ETV6 (Homo sapiens, UniProt P41212 1-452). The conditions noted are these: protein: recombinant; tags: N-terminal GST; dsDNA, one strand shown. The procedure, abridged:
as §1

ETV5, sequence (P41161 whole entry): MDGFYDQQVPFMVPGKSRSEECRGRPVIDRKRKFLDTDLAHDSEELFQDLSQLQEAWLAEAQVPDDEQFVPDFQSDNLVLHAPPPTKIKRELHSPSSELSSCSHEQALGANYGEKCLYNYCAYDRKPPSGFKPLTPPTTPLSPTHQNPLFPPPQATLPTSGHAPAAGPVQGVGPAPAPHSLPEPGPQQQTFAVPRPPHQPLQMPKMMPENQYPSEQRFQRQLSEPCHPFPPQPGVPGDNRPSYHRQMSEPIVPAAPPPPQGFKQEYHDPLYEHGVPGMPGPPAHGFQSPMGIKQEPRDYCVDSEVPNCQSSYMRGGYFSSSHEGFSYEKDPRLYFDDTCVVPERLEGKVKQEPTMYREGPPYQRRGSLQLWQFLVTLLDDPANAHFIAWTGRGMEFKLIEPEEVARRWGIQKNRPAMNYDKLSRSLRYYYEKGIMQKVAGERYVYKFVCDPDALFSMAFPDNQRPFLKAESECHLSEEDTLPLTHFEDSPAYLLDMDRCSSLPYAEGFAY
ETV6, sequence (P41212 whole entry): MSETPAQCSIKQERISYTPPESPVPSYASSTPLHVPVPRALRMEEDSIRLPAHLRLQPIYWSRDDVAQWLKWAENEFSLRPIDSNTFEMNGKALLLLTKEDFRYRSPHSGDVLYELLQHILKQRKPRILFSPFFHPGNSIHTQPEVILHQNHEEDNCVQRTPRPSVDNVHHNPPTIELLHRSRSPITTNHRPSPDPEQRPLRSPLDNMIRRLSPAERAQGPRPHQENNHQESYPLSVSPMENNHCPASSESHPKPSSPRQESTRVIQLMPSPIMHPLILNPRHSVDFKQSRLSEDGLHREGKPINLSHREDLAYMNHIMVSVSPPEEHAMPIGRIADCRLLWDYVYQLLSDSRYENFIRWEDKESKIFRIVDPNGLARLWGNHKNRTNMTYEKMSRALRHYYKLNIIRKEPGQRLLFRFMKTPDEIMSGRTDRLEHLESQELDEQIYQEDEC
CRX, sequence (O43186 whole entry): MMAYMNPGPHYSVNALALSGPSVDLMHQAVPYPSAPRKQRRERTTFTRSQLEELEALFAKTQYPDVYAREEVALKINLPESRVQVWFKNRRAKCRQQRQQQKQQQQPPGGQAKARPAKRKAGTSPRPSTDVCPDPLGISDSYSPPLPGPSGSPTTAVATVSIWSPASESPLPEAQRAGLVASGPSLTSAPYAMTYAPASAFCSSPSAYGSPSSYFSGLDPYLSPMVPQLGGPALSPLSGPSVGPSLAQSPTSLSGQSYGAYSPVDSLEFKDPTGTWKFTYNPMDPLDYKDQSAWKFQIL
ELF4, sequence (Q99607 whole entry): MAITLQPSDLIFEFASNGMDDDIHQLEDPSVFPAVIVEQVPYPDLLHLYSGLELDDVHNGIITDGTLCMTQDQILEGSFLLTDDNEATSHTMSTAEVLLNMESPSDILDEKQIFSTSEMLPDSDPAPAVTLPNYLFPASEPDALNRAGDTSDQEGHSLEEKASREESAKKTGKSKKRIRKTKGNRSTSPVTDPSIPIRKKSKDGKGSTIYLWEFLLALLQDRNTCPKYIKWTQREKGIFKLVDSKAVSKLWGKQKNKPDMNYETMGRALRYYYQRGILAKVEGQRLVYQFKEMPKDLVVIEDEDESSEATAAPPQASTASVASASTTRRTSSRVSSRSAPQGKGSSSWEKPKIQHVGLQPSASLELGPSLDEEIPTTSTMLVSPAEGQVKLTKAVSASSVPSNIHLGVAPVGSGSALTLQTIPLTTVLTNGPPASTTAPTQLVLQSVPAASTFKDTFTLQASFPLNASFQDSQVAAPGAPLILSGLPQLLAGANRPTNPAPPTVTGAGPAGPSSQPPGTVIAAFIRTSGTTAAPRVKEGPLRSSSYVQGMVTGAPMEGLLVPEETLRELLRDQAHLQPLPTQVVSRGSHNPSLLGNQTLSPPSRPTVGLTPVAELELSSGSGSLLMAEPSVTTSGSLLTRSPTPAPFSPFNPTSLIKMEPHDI
HSF1, sequence (Q00613 whole entry): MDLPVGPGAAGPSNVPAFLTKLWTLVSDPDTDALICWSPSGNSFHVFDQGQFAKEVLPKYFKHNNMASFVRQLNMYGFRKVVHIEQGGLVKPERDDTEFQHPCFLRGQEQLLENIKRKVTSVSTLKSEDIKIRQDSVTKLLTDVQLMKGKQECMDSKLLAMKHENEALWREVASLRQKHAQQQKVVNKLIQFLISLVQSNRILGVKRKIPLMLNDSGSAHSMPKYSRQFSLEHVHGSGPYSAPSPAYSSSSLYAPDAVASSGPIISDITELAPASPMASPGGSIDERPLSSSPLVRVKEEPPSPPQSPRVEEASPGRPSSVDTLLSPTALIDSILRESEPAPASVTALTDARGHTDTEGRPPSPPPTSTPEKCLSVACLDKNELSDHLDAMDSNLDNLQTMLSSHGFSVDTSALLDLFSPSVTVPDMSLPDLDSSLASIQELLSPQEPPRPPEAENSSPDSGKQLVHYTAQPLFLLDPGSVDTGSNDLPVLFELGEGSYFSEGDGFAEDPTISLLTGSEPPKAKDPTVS
ETV1, sequence (P50549 whole entry): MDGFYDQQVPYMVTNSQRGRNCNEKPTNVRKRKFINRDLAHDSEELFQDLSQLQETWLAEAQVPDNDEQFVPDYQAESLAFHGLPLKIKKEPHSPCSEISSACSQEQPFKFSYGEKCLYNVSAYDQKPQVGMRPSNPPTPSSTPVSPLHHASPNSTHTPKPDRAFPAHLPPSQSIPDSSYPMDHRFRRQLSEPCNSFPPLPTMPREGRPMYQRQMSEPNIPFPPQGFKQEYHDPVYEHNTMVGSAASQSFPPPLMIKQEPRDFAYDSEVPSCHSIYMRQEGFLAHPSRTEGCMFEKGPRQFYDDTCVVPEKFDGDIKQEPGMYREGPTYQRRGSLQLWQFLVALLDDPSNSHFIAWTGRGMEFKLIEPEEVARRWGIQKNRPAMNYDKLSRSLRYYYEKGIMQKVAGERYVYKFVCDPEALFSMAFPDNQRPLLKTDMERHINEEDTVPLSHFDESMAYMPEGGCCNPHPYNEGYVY

Turning to TAGTTC, the binding signal with FEV is 1.28 fold enrichment (6-mer frequency, TF over GST control); with ETV5 it was 1.41 fold enrichment (6-mer frequency, TF over GST control); with HSF1 it was 1.45 fold enrichment (6-mer frequency, TF over GST control); with SPIC, 1.47 fold enrichment (6-mer frequency, TF over GST control); with ELF4, 1.43 fold enrichment (6-mer frequency, TF over GST control); in the assay with ELK4, 1.49 fold enrichment (6-mer frequency, TF over GST control). In addition, the binding signal with ETV2 is 1.4 fold enrichment (6-mer frequency, TF over GST control); in the assay with ELF3, 1.49 fold enrichment (6-mer frequency, TF over GST control); in the assay with CRX it was 1.23 fold enrichment (6-mer frequency, TF over GST control); in the assay with ETV1, 1.4 fold enrichment (6-mer frequency, TF over GST control); with ERF it was 1.29 fold enrichment (6-mer frequency, TF over GST control); in the assay with ETV3L, 1.44 fold enrichment (6-mer frequency, TF over GST control). For the same sequence, the binding signal with ETS2 was 1.43 fold enrichment (6-mer frequency, TF over GST control); with SPDEF, 1.5 fold enrichment (6-mer frequency, TF over GST control); with ETV7 it was 1.31 fold enrichment (6-mer frequency, TF over GST control); with ELF5 it was 1.41 fold enrichment (6-mer frequency, TF over GST control); with ETV3, 1.49 fold enrichment (6-mer frequency, TF over GST control); with ETV6, 1.41 fold enrichment (6-mer frequency, TF over GST control).

Source of the values: publication PMC7862700, “An all-to-all approach to the identification of sequence-specific readers for epigenetic DNA modifications on cytosine”.
